For 29 compounds, morphology score and SARS-CoV-2 infection rate results are on record in the supplement of paper PMC13380429.

Test [1] relates to Vero E6 infected with SARS-CoV-2. The test can be described thus: morphology score (similarity to uninfected cells); higher = more like uninfected cells. The settings on record: 24 h.
Test [2] shares this test system. Nature of the test: SARS-CoV-2 infection rate relative to infected DMSO; higher = more infection, active = 60 or less. The note with it: 24 h.

Molecules are shown by their SMILES.

For `Nc1ccn([C@@H]2O[C@H](CO)[C@@H](O)C2(F)F)c(=O)n1` [gemcitabine] (0.833333 µM), the morphology score in test [1] was -0.00574. Also, the SARS-CoV-2 infection rate in test [2] is 114% (inactive).
In the same order, the values of `Fc1ccc(C(OCCN2CCN(CCCc3ccccc3)CC2)c2ccc(F)cc2)cc1` [vanoxerine] (0.833333 µM) are 0.275 and 86% (inactive).
In the same order, the values of `CN1CCC(=C2c3ccccc3Sc3ccccc32)CC1` [pimethixene] (10 µM) are 0.373 and 85.5% (inactive).
In turn, `CSc1ccccc1OCC(O)CNC(C)C` (stereo not drawn) [tiprenolol] (10 µM) had a morphology score in test [1] of -0.224. The SARS-CoV-2 infection rate in test [2] is 110% (inactive).
In the same order, the values of `CC(NCCc1ccc(O)cc1)C(O)c1ccc(O)cc1` (stereo not drawn) [ritodrine] (10 µM) are 0.154 and 96% (inactive).
In the same order, the values of `NCCc1cc(O)c(O)cc1O` [oxidopamine] (10 µM) are 0.0957 and 102% (inactive).
In the same order, the values of `Ic1cc(-c2ccccc2)ncn1` [4-iodo-6-phenylpyrimidine] (10 µM) are 0.254 and 81.5% (inactive).
Take `Cc1cccc(C)c1NC(=O)/N=C1\CCCN1C` [xilobam] (10 µM): in test [1], the morphology score was 0.132. Further, the SARS-CoV-2 infection rate in test [2] was 102% (inactive).
In test [1], `CC(=O)Nc1ncc([N+](=O)[O-])s1` [nithiamide] (10 µM) had a morphology score of 0.0207. Further, the SARS-CoV-2 infection rate in test [2] was 90% (inactive).
In the same order, the values of `CCCCC(F)(F)[C@@]1(O)CC[C@H]2[C@@H](CC(=O)[C@@H]2CCCCCCC(=O)O)O1` [lubiprostone] (10 µM) are 0.0116 and 107% (inactive).
`N=C(N)NC(=O)c1cnn(-c2cccc3ncccc23)c1C1CC1` [zoniporide] (10 µM) registered a morphology score in test [1] of 0.127. In addition, the SARS-CoV-2 infection rate in test [2] is 115% (inactive).
In the same order, the values of `COc1cc(N2CCN(C(C)=O)CC2)ccc1Nc1ncc(Cl)c(Nc2ccc(N3CCN(C(C)=O)CC3)cc2OC)n1` (10 µM) are 0.0828 and 114% (inactive).
In the case of `CCNCCCNCCCCNCCCNCC` (0.833333 µM), the morphology score in test [1] was 0.312. In addition, the SARS-CoV-2 infection rate in test [2] was 80.5% (inactive).
In the same order, the values of `CCc1cc(C(C)=O)c(O)cc1OCCCCCC(C)(C)c1nn[nH]n1` (10 µM) are 0.0736 and 100% (inactive).
In the same order, the values of `C#CCN(C)[C@H](C)Cc1ccccc1` [selegiline] (10 µM) are 0.0406 and 105% (inactive).
In test [1], `O=C(Cc1ccc(-c2ccccc2)cc1)Nc1ccccn1` [difenpiramide] (10 µM) returned a morphology score of 0.431. Besides, the SARS-CoV-2 infection rate in test [2] was 62% (inactive).
In the same order, the values of `Nc1nc2c(c(N3CCNCC3)n1)CCC1=C2[C@@H]2CCCC[C@@H]2O1` (10 µM) are 0.247 and 83.5% (inactive).
Compound `Cc1ccc(NC2=NCCN2)c(Cl)c1` [tolonidine] (10 µM) displayed a morphology score in test [1] of -0.0217. For the same compound, the SARS-CoV-2 infection rate in test [2] was 98.5% (inactive).
For the compound `O=C1O[C@H]([C@@H](O)CO)C([O-])=C1O.[Na+]` [sodium-ascorbate] (10 µM), in test [1], the morphology score stood at 0.159. For the same compound, in test [2], the SARS-CoV-2 infection rate is 95.5% (inactive).
In the same order, the values of `Clc1ccc(C2(c3ccc(-c4cn[nH]c4)cc3)CCNCC2)cc1` (0.833333 µM) are 0.29 and 112% (inactive).
In the same order, the values of `COc1cccc(C=NCCN=Cc2cccc(OC)c2[O-])c1[O-].[Cl-].[Mn+3]` (10 µM) are -0.0731 and 95% (inactive).
In turn, `CC(C)(c1ccc(O)cc1)c1ccc(O)cc1` [bisphenol-A] (10 µM) yielded a morphology score in test [1] of 0.0642. The SARS-CoV-2 infection rate in test [2] is 106% (inactive).
In the same order, the values of `COc1ccc(Cl)c(Nc2ncnc3cc(OCC4CCN(C)CC4)c(OC)cc23)c1` (10 µM) are -0.108 and 114% (inactive).
In the same order, the values of `CN[C@H](CC(C)C)C(=O)N[C@H]1C(=O)N[C@@H](CC(N)=O)C(=O)N[C@H]2C(=O)N[C@H]3C(=O)N[C@H](C(=O)N[C@H](C(=O)O)c4cc(O)cc(O)c4-c4cc3ccc4O)[C@H](O[C@H]3C[C@](C)(N)[C@@H](O)[C@H](C)O3)c3ccc(c(Cl)c3)Oc3cc2cc(c3O[C@@H]2O[C@H](CO)[C@@H](O)[C@H](O)[C@H]2O[C@H]2C[C@](C)(NCc3ccc(-c4ccc(Cl)cc4)cc3)[C@@H](O)[C@H](C)O2)Oc2ccc(cc2Cl)[C@H]1O` [oritavancin] (10 µM) are 0.0399 and 92% (inactive).
In the same order, the values of `COc1cc(-n2c(=S)[nH]c3ccccc3c2=O)c(Cl)cc1Cl` [mdivi-1] (10 µM) are -0.0304 and 112% (inactive).
In test [1], `CCC(C)(CN(C)C)OC(=O)c1ccccc1` (stereo not drawn) [amyleine] (10 µM) displayed a morphology score of -0.104. Moreover, in test [2], the SARS-CoV-2 infection rate was 120% (inactive).
In the same order, the values of `Cc1[nH]c(=O)c(C#N)cc1-c1ccc2nccn2c1` [olprinone] (10 µM) are 0.0999 and 104% (inactive).
In the same order, the values of `O=Cc1cn(Cc2ccc(Cl)cc2)c2ccccc12` [oncrasin-1] (10 µM) are 0.108 and 110% (inactive).
In the same order, the values of `CCS(=O)(=O)Nc1ccc2c(c1)/C(=C(/Nc1ccc(CN3CCCCC3)cc1)c1ccccc1)C(=O)N2` [hesperadin] (10 µM) are -0.262 and 110% (inactive).
